Measured values as given in PubChem BioAssay.
Activity calls are given as the source filed them. Unless noted, the rule behind the calls is not given here.

Legend:
[1] = compound effects on lung adenocarcinoma cell viability – A549, calcein-AM fluorescence, 48 h, basal, profiling panel (AID 1162); conditions: higher = more signal; note: test concentration not given here
[2] = compound effects on differentiated 3T3-L1 adipocyte viability – cell-based, 3T3-L1 adipocytes, calcein-AM fluorescence, 48 h, basal, profiling panel (AID 1163); conditions: 3T3-L1 adipocytes viability, higher = more signal; note: test concentration not given here
[3] = compound effects on hepatocellular carcinoma cell viability – HepG2, calcein-AM fluorescence, 48 h, basal, profiling panel (AID 1164); conditions: higher = more signal; note: test concentration not given here
[4] = compound effects on multiple myeloma cell viability – MM1S, calcein-AM fluorescence, 48 h, basal, profiling panel (AID 1165); conditions: higher = more signal; note: test concentration not given here
[5] = calcein-AM signal in unstimulated myeloma cells – cell-based, calcein-AM fluorescence, 48 h, PK04 Diversity Set, profiling panel (AID 1166); conditions: RPMI8226 myeloma viability, higher = more signal;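 note: cells grown under basal conditions without added stimulus; test concentration not given here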
[6] = JC-1 mitochondrial signal, unstimulated HepG2 cells – cell-based, JC-1 fluorescence, 24 h, 100 nL compound, profiling panel (AID 1167); conditions: HepG2 mitochondrial potential, higher = more signal; note: test concentration not given here
[7] = JC-1 mitochondrial signal, unstimulated adipocytes – cell-based, JC-1 fluorescence, 3T3-L1 adipocytes, 24 h, 100 nL compound, profiling panel (AID 1168); conditions: JC-1 mitochondrial fluorescence, higher = more signal, called active from +8 up or from −8 down; note: test concentration not given here
[8] = JC-1 mitochondrial signal, unstimulated myeloma cells – cell-based, JC-1 fluorescence, RPMI8226, 24 h, 100 nL compound, profiling panel (AID 1169); conditions: JC-1 mitochondrial potential fluorescence, higher = more signal; note: test concentration not given here
[9] = JC-1 mitochondrial signal, unstimulated MM1S myeloma – cell-based, JC-1 fluorescence, 24 h, 100 nL compound, profiling panel (AID 1170); conditions: MM1S mitochondrial potential, higher = more signal; note: test concentration not given here
[10] = resazurin metabolic signal in A549 cells – cell-based, resazurin fluorescence, 24 h, PK04 Diversity Set, profiling panel (AID 1171); conditions: A549 viability, higher = more signal, called active from +8 up or from −8 down; note: test concentration not given here
[11] = resazurin metabolic signal in HepG2 cells – cell-based, resazurin fluorescence, 24 h, PK04 Diversity Set, profiling panel (AID 1172); conditions: HepG2 viability, higher = more signal; note: test concentration not given here
[12] = budding yeast growth changes without added modifier – OD600, strain BY4716, 24 h, basal condition, primary screen (AID 1173); conditions: S. cerevisiae BY4716 growth, OD600, 24 h; higher = more signal, called active from +8 up or from −8 down
[13] = viability profiling in MM1S myeloma cells – cell-based, resazurin fluorescence, basal, 24 h, PK04 Diversity Set, profiling panel (AID 1174); conditions: higher = more signal, called active from +8 up or from −8 down; note: test concentration not given here
[14] = target: Dihydroorotate dehydrogenase (quinone), mitochondrial (Plasmodium falciparum (isolate 3D7)) (UniProt Q08210); test: inhibition of P. falciparum DHODH – biochemical, C-terminal His tag, absorbance 600 nm, primary screen (AID 1175); conditions: PfDHODH enzyme, DCIP absorbance 600 nm; higher = more signal, called active from +8 up or from −8 down;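 note: recombinant parasite enzyme with a five histidine tag at its C terminus; test concentration not given here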
Dihydroorotate dehydrogenase (quinone), mitochondrial (Plasmodium falciparum (isolate 3D7)), sequence (Q08210 whole entry, looked up): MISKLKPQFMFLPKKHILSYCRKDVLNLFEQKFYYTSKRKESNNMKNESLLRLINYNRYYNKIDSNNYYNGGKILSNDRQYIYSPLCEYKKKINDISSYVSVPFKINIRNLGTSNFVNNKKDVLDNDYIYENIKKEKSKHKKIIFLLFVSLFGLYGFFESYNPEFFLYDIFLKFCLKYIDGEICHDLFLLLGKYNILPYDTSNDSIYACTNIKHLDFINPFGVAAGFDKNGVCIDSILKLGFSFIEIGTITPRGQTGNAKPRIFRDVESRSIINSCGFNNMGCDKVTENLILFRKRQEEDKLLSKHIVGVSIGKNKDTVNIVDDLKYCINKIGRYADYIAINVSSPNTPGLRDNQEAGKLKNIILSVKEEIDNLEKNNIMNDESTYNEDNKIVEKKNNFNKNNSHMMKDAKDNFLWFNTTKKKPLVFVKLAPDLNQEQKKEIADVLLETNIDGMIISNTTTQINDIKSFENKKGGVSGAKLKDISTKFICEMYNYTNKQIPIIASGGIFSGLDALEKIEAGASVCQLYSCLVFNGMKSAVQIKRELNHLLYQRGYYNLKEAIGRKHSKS

[15] = inhibition of PAO1 biofilm formation – strain PAO1, LB-PBS medium, absorbance 600 nm, primary screen (AID 1176); note: test concentration not given here; conditions: P. aeruginosa PAO1 growth/biofilm, A600, 12 h; higher = more signal
[16] = growth modulation of vineyard yeast isolate – strain RM11-1a, OD600, basal, 24 h, primary screen (AID 1177);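 note: cultures grown under basal conditions with no added stressor; test concentration not given here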; conditions: S. cerevisiae RM11-1a growth, OD600, 24 h; higher = more signal, called active from +8 up or from −8 down
[17] = growth of efflux-deficient E. coli DRC39 – strain DRC39, OD650, 24 h, E. coli filamentation inducers, primary screen (AID 1178);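 note: growth measured as culture turbidity by optical density at 650 nm; test concentration not given here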; conditions: E. coli DRC39 acrAB, higher = more signal, called active from +8 up or from −8 down
[18] = growth of efflux-deficient E. coli DRC39 – strain DRC39, OD650, 48 h, E. coli filamentation inducers, primary screen (AID 1179);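 note: screen aims at cell division blockers that make cells filament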; conditions: E. coli DRC39 delta-acrAB growth, higher = more signal, called active from +8 up or from −8 down
[19] = viability profiling in RPMI8226 myeloma cells – cell-based, resazurin fluorescence, basal, 24 h, PK04 Diversity Set, profiling panel (AID 1180); conditions: higher = more signal;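 note: RPMI8826 multiple myeloma cell line at 5000 cells per well; test concentration not given here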
[20] = target: E3 ubiquitin-protein ligase XIAP (Homo sapiens) (UniProt P98170); test: small molecules binding XIAP protein – biophysical, small-molecule microarray, fluorescence 635 nm, primary screen (AID 1181); conditions: higher = more signal;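 note: score merges 667 nm emission and signal to noise over triplicate slides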
E3 ubiquitin-protein ligase XIAP (Homo sapiens), sequence (P98170 whole entry, looked up): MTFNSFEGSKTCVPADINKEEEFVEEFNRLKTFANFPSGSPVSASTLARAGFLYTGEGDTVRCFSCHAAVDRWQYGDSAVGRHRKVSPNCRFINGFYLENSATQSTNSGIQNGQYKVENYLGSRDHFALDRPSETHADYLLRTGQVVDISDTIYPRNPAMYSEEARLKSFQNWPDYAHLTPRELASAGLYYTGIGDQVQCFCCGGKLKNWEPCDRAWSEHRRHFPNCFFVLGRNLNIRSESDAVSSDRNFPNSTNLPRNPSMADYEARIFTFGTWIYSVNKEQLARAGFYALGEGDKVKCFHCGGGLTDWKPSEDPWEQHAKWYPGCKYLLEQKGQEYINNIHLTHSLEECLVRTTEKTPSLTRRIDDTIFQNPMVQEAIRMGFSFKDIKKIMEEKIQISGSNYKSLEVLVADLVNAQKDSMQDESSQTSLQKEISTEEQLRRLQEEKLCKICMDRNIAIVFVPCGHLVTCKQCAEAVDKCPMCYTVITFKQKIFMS

CCOC(=O)C1=C[C@@H](C(C)C)N(S(=O)(=O)c2ccc(C)cc2)[C@H]1c1ccc(C(F)(F)F)cc1
z-score [1]: -0.731
z-score [2]: -0.448
z-score [3]: -1.53
z-score [4]: -2.91
z-score [5]: -1.65
z-score [6]: 3.7
z-score [7]: -0.216 (inactive)
z-score [8]: -0.208
z-score [9]: -0.446
z-score [10]: 0.793 (inactive)
z-score [11]: -0.698
z-score [12]: 2.42 (inactive)
z-score [13]: -0.267 (inactive)
composite z-score [14]: 0.919 (inactive)
z-score [15]: -0.0322 (inactive)
z-score [16]: 2.24 (inactive)
z-score [17]: -0.227 (inactive)
z-score [18]: -0.442 (inactive)
z-score [19]: -1.58
composite z-score [20]: 0.109

CCN(CC)c1ccc(N2CC=CC34O[C@@H]5/C=C\CCCOC(=O)C5[C@H]3C(=O)N(C(C)CO)[C@@H]4C2=O)cc1 (stereo not given in full)
z-score [1]: 0.838
z-score [2]: -0.536
z-score [3]: 1.43
z-score [4]: 1.67
z-score [5]: 0.403
z-score [6]: 0.8
z-score [7]: 0.744 (inactive)
z-score [8]: -0.441
z-score [9]: 0.135
z-score [10]: 0.0032 (inactive)
z-score [11]: 0.242
z-score [12]: -0.566 (inactive)
z-score [13]: 0.516 (inactive)
composite z-score [14]: -2.25 (inactive)
z-score [15]: -0.14 (inactive)
z-score [16]: -0.355 (inactive)
z-score [17]: 1.9 (inactive)
z-score [18]: 1.92 (inactive)
z-score [19]: 0.778
composite z-score [20]: 0.115

CC1CC/C=C\[C@H]2OC34C=CCN(c5ccc6ccccc6c5)C(=O)[C@H]3N(CCCO)C(=O)[C@@H]4C2C(=O)O1 (stereo not given in full)
z-score [1]: -0.391
z-score [2]: -0.229
z-score [3]: -0.597
z-score [4]: -0.144
z-score [5]: -0.143
z-score [6]: -0.519
z-score [7]: -0.856 (inactive)
z-score [8]: 0.17
z-score [9]: 0.707
z-score [10]: -0.525 (inactive)
z-score [11]: -0.829
z-score [12]: 0.723 (inactive)
z-score [13]: -0.644 (inactive)
composite z-score [14]: 0.676 (inactive)
z-score [15]: -0.829 (inactive)
z-score [16]: 0.822 (inactive)
z-score [17]: -0.587 (inactive)
z-score [18]: -0.723 (inactive)
z-score [19]: 0.0719
composite z-score [20]: 0.275

C=CCC(OC(C)=O)[C@@H]1[C@@H](N(Cc2ccc(-c3cccc(C(F)(F)F)c3)o2)C(=O)c2ccc(-c3ccccc3)cc2)c2cc(OCCCO)ccc2N1C(=O)Cc1ccc2ccccc2c1 (stereo not given in full)
z-score [1]: -0.713
z-score [2]: 1.22
z-score [3]: 0.374
z-score [4]: 0.502
z-score [5]: -1.15
z-score [6]: 1.66
z-score [7]: 0.437 (inactive)
z-score [8]: -0.807
z-score [9]: 0.0299
z-score [10]: 0.378 (inactive)
z-score [11]: 0.0839
z-score [12]: 0.915 (inactive)
z-score [13]: -0.115 (inactive)
composite z-score [14]: 0.306 (inactive)
z-score [15]: 0.338 (inactive)
z-score [16]: 0.805 (inactive)
z-score [17]: 0.0952 (inactive)
z-score [18]: 0.119 (inactive)
z-score [19]: 0.322
composite z-score [20]: -0.17

Cc1ccc(C(C)CC(O)C2C=CC3C(=O)N(c4ccccc4)C(=O)C3N2Nc2ccccc2)o1 (stereo not given)
z-score [1]: -0.0446
z-score [2]: 0.001
z-score [3]: 0.179
z-score [4]: -0.559
z-score [5]: -1.69
z-score [6]: -1.64
z-score [7]: -0.279 (inactive)
z-score [8]: -0.178
z-score [9]: -1.71
z-score [10]: -0.706 (inactive)
z-score [11]: -1.38
z-score [12]: -2.27 (inactive)
z-score [13]: -1.01 (inactive)
composite z-score [14]: -0.478 (inactive)
z-score [15]: 0.574 (inactive)
z-score [16]: 0.184 (inactive)
z-score [17]: 0.1 (inactive)
z-score [18]: -0.681 (inactive)
z-score [19]: -0.738
composite z-score [20]: 0.254

O=C1N(Cc2ccccc2)c2ccccc2C[C@]12N=C(c1ccc(OCCCO)cc1)O[C@@H]2c1ccccc1
z-score [1]: -1.25
z-score [2]: -0.372
z-score [3]: -3.54
z-score [4]: -2.32
z-score [5]: -3.88
z-score [6]: -1.05
z-score [7]: 0.162 (inactive)
z-score [8]: -1.22
z-score [9]: -2.58
z-score [10]: -2.07 (inactive)
z-score [11]: -0.658
z-score [12]: 0.0989 (inactive)
z-score [13]: -2.55 (inactive)
composite z-score [14]: 0.581 (inactive)
z-score [15]: 1.58 (inactive)
z-score [16]: 1.29 (inactive)
z-score [17]: 0.223 (inactive)
z-score [18]: -0.2 (inactive)
z-score [19]: -2.6
composite z-score [20]: -0.135

O=C1C[C@]2(c3ccc([N+](=O)[O-])cc3)C(=O)N(C3CC3)c3cc(CO)ccc3[C@H]2N1CC12CC3CC(CC(C3)C1)C2
z-score [1]: 0.207
z-score [2]: 0.368
z-score [3]: -0.67
z-score [4]: 0.352
z-score [5]: -0.947
z-score [6]: -0.148
z-score [7]: -0.837 (inactive)
z-score [8]: 0.787
z-score [9]: -1.1
z-score [10]: -0.452 (inactive)
z-score [11]: -0.742
z-score [12]: 0.359 (inactive)
z-score [13]: -0.118 (inactive)
composite z-score [14]: -3.84 (inactive)
z-score [15]: 0.677 (inactive)
z-score [16]: 0.866 (inactive)
z-score [17]: -0.292 (inactive)
z-score [18]: -0.616 (inactive)
z-score [19]: 0.0683
composite z-score [20]: -0.158

OCCCC1=CC(c2ccc(CN3CCCC3)cc2)N(Cc2cc3c(cc2Br)OCO3)CC1 (stereo not given)
z-score [1]: -0.8
z-score [2]: 1.07
z-score [3]: 0.552
z-score [4]: -2.99
z-score [5]: 0.866
z-score [6]: 1.72
z-score [7]: -0.261 (inactive)
z-score [8]: 0.406
z-score [9]: 0.0254
z-score [10]: 0.731 (inactive)
z-score [11]: 0.195
z-score [12]: -0.538 (inactive)
z-score [13]: 0.163 (inactive)
composite z-score [14]: 0.198 (inactive)
z-score [15]: 0.485 (inactive)
z-score [16]: 0.622 (inactive)
z-score [17]: 0.243 (inactive)
z-score [18]: 0.149 (inactive)
z-score [19]: -0.343
composite z-score [20]: -0.0513

COc1ccc(C#Cc2ccc3c(c2)[C@]2(C(=O)N3)[C@H](C(=O)O)[C@H]3C(=O)O[C@H](c4ccccc4)[C@H](c4ccccc4)N3[C@@H]2c2ccc(O)cc2)cc1
z-score [1]: -0.483
z-score [2]: 1.65
z-score [3]: -0.176
z-score [4]: -2.61
z-score [5]: -3.91
z-score [6]: -3.99
z-score [7]: -1.15 (inactive)
z-score [8]: -0.85
z-score [9]: -0.623
z-score [10]: 0.199 (inactive)
z-score [11]: -0.704
z-score [12]: -1.07 (inactive)
z-score [13]: 0.239 (inactive)
composite z-score [14]: -4.06 (inactive)
z-score [15]: 0.381 (inactive)
z-score [16]: 0.128 (inactive)
z-score [17]: -0.0897 (inactive)
z-score [18]: -0.94 (inactive)
z-score [19]: -0.152
composite z-score [20]: -0.209
